Sampled rows, rich in hits. Any-hit rate of the full collection: about 19%.
Shiga toxin inh = inhibitors of Shiga toxin in Vero cells; Vero cells, Shiga toxin protein synthesis inhibition reporter; inhibition, % at 38.7 µM; 290,000 tested, 9.2% active; in the data active means inhibition mostly above about 28%, no sharp cut-off; inactive means mostly below about 43%; further: 0% is about no effect
Cycloheximide cs = counter-screen for Shiga toxin inhibitors: cycloheximide protein synthesis inhibition; cell reporter, cycloheximide protein synthesis inhibition counterscreen; max response, %; 300,000 tested, 12% active; AID 2314; in the data active means max response mostly above about 13%, no sharp cut-off; inactive means mostly below about 14%; further: read at 38.3 µM for the half of the compounds with a filed dose; 0% is about no effect
Marburg entry inh = blocks Marburg virus binding to or entry into cells | 300,000 tested, 1.8% active | Potency, µM (highest dose often 37.8 µM), for inactives: at the top dose activity change, negative = inhibition, most hits filed as inhibitors | Marburg virus pseudotyped entry inhibition, cell reporter | AID 540276; calls by dose curve; tested in HEK293 cells; further: potency means the concentration at half of the fitted maximal effect; on the % scale 0 is the no-effect control and ±100 the full control effect
Pf growth 48h = P. falciparum growth inhibition at 48 hours (one generation); P. falciparum luciferase growth in erythrocytes, 48 h; Potency, µM (highest dose often 28.7 µM), inactives show at the highest dose activity change, negative = inhibition, most hits filed as inhibitors; 310,000 tested, 5.9% active; AID 504832; further: potency means the concentration at half of the fitted maximal effect; on the % scale 0 is the no-effect control and ±100 the full control effect
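In quantitative HTS format, infected erythrocytes bearing luciferase-reporter parasites were treated for a single generation at 37 C. Luminescence after adding detection reagent served as the growth measure.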
Pf growth 96h = inhibits malaria parasite growth, 96 h | P. falciparum luciferase reporter growth, 96 h | Potency, µM (series often up to 28.7 µM), without a hit: top-dose activity change, negative = inhibition, most hits filed as inhibitors | 320,000 tested, 6.9% active; further: potency means the concentration at half of the fitted maximal effect; on the % scale 0 is the no-effect control and ±100 the full control effect
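96 h incubation, 37 C, 5% CO2, of luciferase-reporter P. falciparum-infected RBCs (2% hematocrit, 0.05% parasitemia final) with test compounds; endpoint luminescence.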
LASV entry inh = inhibitors of Lassa virus binding or cell entry; Potency, µM (top dose mostly 37.9 µM), for the others: at the highest dose activity change, negative = inhibition, actives largely listed as inhibitors; 300,000 tested, 1.2% active; Lassa virus pseudotype entry inhibition, cell reporter; calls by dose curve; tested in HEK293 cells; further: potency means the concentration at half of the fitted maximal effect; on the % scale 0 is the no-effect control and ±100 the full control effect; nearly all actives have a fitted effect of over 50% in size
Starred values were filed as active, the others as inactive; ? = inconclusive; nt = no result shown; ! = a repeat was not active; [ ] = remark or other dose. Unless noted, the call rests on the fitted dose curve; in most records, active means well fitted inhibition curve with a large enough effect; inconclusive means small, poorly fitted or top-dose-only effect, or another doubt; inactive means no such curve, though single readings can be large or run the other way.

SMILES | Shiga toxin inh | Cycloheximide cs | Marburg entry inh | Pf growth 48h | Pf growth 96h | LASV entry inh
CC(C)=C1C2CCC1C(C(=O)NCc1ccccc1)C2C(=O)O (stereo not given) | 5.7 | -4.0 | -12.9% | -15.0% | -1.5% | 3.7%
CC(C)C(=O)Nc1cccnc1 | -4.7 | -3.2 | nt | 7.0% | 29.4% | nt
CCC(C)(C)c1ccc(OCCCC[n+]2ccccc2)c(C(C)(C)CC)c1 | -6.9 | -4.5 | nt | 2.08µM* | -22.0% | nt
CC(=O)c1c(C)n(-c2cccc(Cl)c2)c2ccc(O)cc12 | 2.5 | -0.7 | ? | -15.6% | 2.62µM* | -9.5%[46.1 µM]
CC(C)(C)C(=O)Nc1ccc(C(=O)Nc2cc(NC(=O)c3ccc(NC(=O)C(C)(C)C)cc3)cc(C(=O)O)c2)cc1 | 10.5 | 18.7* | 27.8% | ? | -3.9% | 19.0%
O=C(O)/C=C/c1cccc(NC(=O)Nc2ccc([N+](=O)[O-])cc2)c1 | -6.2 | -0.2 | nt | 3.9% | 26.0% | nt
CCS(=O)(=O)N1Cc2ccccc2CC1C(=O)Nc1nccs1 (stereo not given) | 24.8* | 30.1* | ? | 111.5% | 130.1% | ?
C[C@@H]1C(=O)N(S(=O)(=O)c2ccc([N+](=O)[O-])cc2)[C@H]1c1ccc(F)cc1 | -11.4 | -1.6 | nt | nt | nt | nt
COc1ccc(CCNc2ncccc2C#N)cc1OC | 87.7* | 44.4* | ? | 131.2% | 124.9% | ?
C/C(=N\NC(=O)c1cccc(N/N=C(\C)c2ccc([N+](=O)[O-])cc2)c1)c1ccc([N+](=O)[O-])cc1 | 39.4* | 16.8* | 3.1% | 1.65µM* | 4.15µM* | nt
Cc1ccc2[nH]nc(C(=O)N3CCCC(C(=O)c4ccc(Cl)cc4)C3)c2c1 (stereo not given) | 14.0 | -1.0 | -22.1%[46.1 µM] | -9.7% | 65.6%[5.75 µM] | ?
Cc1cc([N+](=O)[O-])cc2c1NC(=O)C2(O)N1CCCC(C)C1 (stereo not given) | 12.6 | -2.4 | nt | -10.5% | 177.3% | nt
Cc1cccc(OCCCOc2cccc3cccnc23)c1C | 20.4 | 20.8* | ? | ? | 0.0% | ?
c1ccc2sc(Nc3nc4cc5c(cc4s3)OCO5)nc2c1 | 116.7* | 119.4* | ? | 189.0% | 100.9% | ?
CCC(=O)NC(c1ccco1)c1cc(Cl)c2ccccc2c1O (stereo not given) | nt | nt | nt | 3.2% | ? | nt
O=C(c1ccccc1)N1N=C(c2ccccc2)CC1c1cccs1 (stereo not given) | -14.2 | 9.5 | ? | ? | ? | -3.2%[46.1 µM]
CCC[C@H]1C[C@H](C(=O)N[C@@H]([C@H]2O[C@@H](SC)[C@@H](O)[C@@H](O)[C@@H]2O)[C@H](C)Cl)N(C)C1 | nt | nt | nt | 0.19µM* | 0.0338µM* | nt
O=C(COC(=O)/C=C/c1ccc(OC(F)F)cc1)NC1CCCCCCC1 | nt | nt | ? | -24.9% | 0.0% | 4.6%
N/C(=N\OC(=O)/C=C/c1ccc(Br)cc1)c1ccccn1 | 67.7* | 80.9* | ? | -32.4% | 25.5% | ?
Nc1nc(N2CCN(c3ccccn3)CC2)nc2ccccc12 | 89.4* | 42.8* | nt | nt | ? | nt
COc1cc(NC(=O)C2CC(c3cccc(OC)c3OC)=NO2)cc(OC)c1OC (stereo not given) | -5.5 | -0.9 | ? | 0.0% | -16.7% | ?
Cc1ccc(NCN2C(=O)C(=O)c3ccccc32)nc1 | -12.0 | -8.1 | ? | -6.9% | ? | ?
O=C(Nc1ccc(S(=O)(=O)N2C[C@@H]3C[C@@H](C2)c2cccc(=O)n2C3)cc1)c1ccc(F)cc1 | nt | nt | -3.6% | 3.4% | ? | nt
Nc1nnnn1/N=C/c1cc(Cl)cc(Cl)c1OCc1ccc(Cl)cc1Cl | 12.9 | 1.1 | -1.9% | nt | 2.4% | 12.9%
Nc1nc2ccccc2[nH]1 | -7.4 | 2.0 | 13.2%[46.1 µM] | 5.5% | 5.8% | -14.7%[46.1 µM]
SMILES | Shiga toxin inh | Cycloheximide cs | Marburg entry inh | Pf growth 48h | Pf growth 96h | LASV entry inh
Cc1oc(-c2cccc(Cl)c2)nc1CS(=O)(=O)CC(=O)NC1CC1 | 18.3 | -1.7 | 7.7%[46.1 µM] | 27.4% | ? | 9.0%[46.1 µM]
CC(=O)N1CCc2cc(N=NC3=C(O)CCCC3=O)ccc21 | 91.7* | 31.3* | ? | 30.9% | 26.6% | -0.7%[46.1 µM]
CC(C)=CC(=O)Nc1ccc2c(c1)OCO2 | 67.6* | 25.2* | -20.5% | 205.4% | nt | ?
N#CC1=C(N)N2C(=C(C#N)C13CCCCC3)SC1CCCCC12O (stereo not given) | -4.9 | -0.1 | -25.0% | ? | ? | -27.0%
O=C1CSC(c2ccc(F)cc2)N1c1ccccc1F (stereo not given) | 14.7 | 4.0 | -2.6%[46.1 µM] | -3.5% | ? | 1.8%[46.1 µM]
O=C(Nc1ccc(NC(=O)c2cccs2)c(Cl)c1)c1cccs1 | 49.6* | 43.1* | 2.0%[46.1 µM] | -13.1% | ? | 24.1%
COc1ccc2cc3cc(C(=O)N4CCCCC4C)oc3nc2c1 (stereo not given) | 64.4* | 33.7* | nt | -3.8% | ? | nt
COc1cc2[nH]c(=S)n(C3CCN(Cc4ccccc4)CC3)c(=O)c2cc1OC | -9.2 | -6.5 | 0.6%[46.1 µM] | 8.3% | ? | 26.5%
CCOC(=O)c1ccc(Cn2cnc3ccccc3c2=O)cc1 | 22.7 | 11.4 | 21.2% | -12.3% | 13.1µM* | -1.5%
Cc1[nH]c2c(Cl)cccc2c1CCNC(=O)C1CCCCC1C(=O)OCC(F)(F)F (stereo not given) | -0.6 | -3.7 | ? | ? | 2.1% | ?
C=CCN1CN(S(=O)(=O)c2cccs2)c2nc3ccccc3nc21 | 3.0 | 6.3 | 9.2% | -11.9% | nt | 2.6%
O=C(Oc1ccc(Cl)cc1)c1ccc(COC(=O)c2cnccn2)cc1 | 86.7* | 40.1* | 0.4% | nt | 17.5% | 3.0%
COc1ccc(-c2cc(C(=O)Nc3ccc(O)cc3)c3ccccc3n2)cc1OC | 61.5* | 28.2* | nt | 6.57µM* | ? | nt
COc1ccc(-c2nc(CS(=O)(=O)CC(=O)NCCc3cc(OC)ccc3OC)c(C)o2)cc1 | 8.9 | -2.0 | ? | ? | ? | -9.8%
CC(=O)Nc1cc(C(=O)N2CCOCC2)ccc1S(=O)(=O)c1ccc(C)cc1 | -4.9 | -4.9 | 21.5% | 20.9% | 14.8% | 3.8%
Cc1c(S(=O)(=O)N2CCOCC2)c(=O)n(C)c(=O)n1C | -4.2 | -2.2 | -2.9% | -0.5% | 29.5% | nt
N=c1c2c(-c3ccccc3)c(-c3ccccc3)n(Cc3ccco3)c2ncn1CCO | -5.9 | -5.5 | ? | ? | -18.8% | ?
O=c1[nH]c(=O)n(-c2cccc3ccccc23)c(O)c1/C=N/N1CCCCCC1 | -3.3 | -1.8 | -5.6% | 7.7% | 9.2% | 14.3%
O=C1Nc2ccccc2S/C1=C\C(=O)N1CCCC1 | 72.5* | 27.3* | nt | 372.9% | 2.6% | nt
COc1ccc(-c2cc(C(F)(F)F)n3nc(C(=O)Nc4ccc(Cl)cc4C(F)(F)F)cc3n2)cc1OC | nt | nt | -0.6%[46.1 µM] | nt | nt | -10.6%[46.1 µM]
Fc1ccc2nc(Nc3nc4cc5c(cc4s3)OCCO5)sc2c1 | 25.2* | 62.1* | ? | 113.3% | 97.5% | ?
Cc1ccccc1Nc1nc(Nc2ccccc2C)nc(SC2=NCCS2)n1 | -3.9 | -0.6 | ? | 10.4µM* | nt | ?
COc1ccc(Oc2ccccc2/C=C/C(=O)O)cc1 | 1.8 | 9.1 | ? | 1.8% | 0.0% | 6.7%
